For one assay, the system named is HB3. Nature of the assay: qHTS profiling for inhibitors of Plasmodium falciparum proliferation (AID 504749). The following applies: P. falciparum in erythrocytes, SYBR Green DNA, 72 h; series mostly up to 28.7 µM. The procedure, abridged: (§1)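 Readout was DNA-dye fluorescence from lysed cultures, ex 485/em 535 nm. Parasitized red cells had grown 72 h with compound; data scaled between 0.29 uM artemisinin and DMSO wells and corrected using vehicle-only plates.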
On the technique in general: In qHTS, concentration-response curves come from the screen itself.

A further assay concerns JCK. Described as above. To be noted: P. falciparum in erythrocytes, SYBR Green DNA, 72 h; series mostly up to 28.7 µM. The method in brief:
as §1

The next assay concerns PAD. The assay is described as above. The following applies: P. falciparum in erythrocytes, SYBR Green DNA, 72 h; series mostly up to 28.7 µM. The method in brief:
as §1

The test system of the next assay is PC49. Described as above. To be noted: P. falciparum in erythrocytes, SYBR Green DNA, 72 h; series mostly up to 28.7 µM. The method in brief: as §1
For the next assay, the system named is TAB113. The description is as above. The following applies: P. falciparum in erythrocytes, SYBR Green DNA, 72 h; series mostly up to 28.7 µM. The procedure, abridged:
as §1

The next assay has as its system W2. The assay is described as above. The following applies: P. falciparum in erythrocytes, SYBR Green DNA, 72 h; series mostly up to 28.7 µM. The method in brief: as §1
In a further assay the test system is CRL-7250. Nature of the assay: Cytotoxic Profiling of Annotated Libraries Using Quantitative High-Throughput Screening (AID 1296008). As to max response: % is scaled to controls: 0 for no effect and ±100 for the full control effect. The following applies: Five cell lines viability, CellTiter-Glo ATP luminescence, 48-72 h; max response: active compounds read low. The procedure, abridged: (§2)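 Cells exposed to compounds for 48 or 72 hr at 37 degrees Celsius. Viability read as ATP-coupled luminescence with CellTiter-Glo after 10 min at room temperature.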
Background: Cellular ATP, detected with luciferase, serves as a proxy for viable cell number.

The test system of the next assay is HEK293. The description is as above. To be noted: Five cell lines viability, CellTiter-Glo ATP luminescence, 48-72 h; max response: active compounds read low. The procedure, abridged:
as §2

For the next assay, the system named is HaCat. The assay is described as above. To be noted: Five cell lines viability, CellTiter-Glo ATP luminescence, 48-72 h; max response: active compounds read low. The method in brief:
as §2

The test system of another assay is KB-3-1. Described as above. To be noted: Five cell lines viability, CellTiter-Glo ATP luminescence, 48-72 h; max response: active compounds read low. The procedure, abridged: as §2
The subject of a further assay is NIH3T3. Described as above. To be noted: Five cell lines viability, CellTiter-Glo ATP luminescence, 48-72 h; max response: active compounds read low. The procedure, abridged: as §2
The next assay concerns ICS. Nature of the assay: qHTS profiling for inhibitors of Plasmodium falciparum proliferation (AID 504749). To be noted: P. falciparum in erythrocytes, SYBR Green DNA, 72 h; series mostly up to 28.7 µM. The method in brief: as §1
A further assay concerns N140. The description is as above. To be noted: P. falciparum in erythrocytes, SYBR Green DNA, 72 h; series mostly up to 28.7 µM. The procedure, abridged:
as §1

A further assay relates to P93_24. The description is as above. To be noted: P. falciparum in erythrocytes, SYBR Green DNA, 72 h; series mostly up to 28.7 µM. The method in brief:
as §1

The test system of another assay is P94_40. The assay is described as above. To be noted: P. falciparum in erythrocytes, SYBR Green DNA, 72 h; series mostly up to 28.7 µM. The method in brief: as §1
In a further assay the test system is PC15. The assay is described as above. To be noted: P. falciparum in erythrocytes, SYBR Green DNA, 72 h; series mostly up to 28.7 µM. The procedure, abridged:
as §1

For another assay, the system named is PC26. The description is as above. The following applies: P. falciparum in erythrocytes, SYBR Green DNA, 72 h; series mostly up to 28.7 µM. The method in brief: as §1
A further assay relates to SC27B. The description is as above. To be noted: P. falciparum in erythrocytes, SYBR Green DNA, 72 h; series mostly up to 28.7 µM. The procedure, abridged:
as §1

The test system of a further assay is TAB109. Described as above. To be noted: P. falciparum in erythrocytes, SYBR Green DNA, 72 h; series mostly up to 28.7 µM. The procedure, abridged: as §1
A further assay deals with TAB165. The description is as above. To be noted: P. falciparum in erythrocytes, SYBR Green DNA, 72 h; series mostly up to 28.7 µM. The method in brief:
as §1

Drawing on PubChem BioAssay (NCATS), this text covers Potency, max response and outcome for eight compounds.

Records with an inconclusive call do not appear. A number with no mark means an inactive call. Calls of active or inactive are those of the source. Calls follow the shape of the dose curve; as a rule, active = well fitted inhibition curve with a large enough effect; inconclusive = small, poorly fitted or top-dose-only effect; inactive = flat fitted curve, though single readings scatter.
Also: nearly all actives have a fitted effect of over 60% in size.
Potency is read from the fitted curve at half-maximal effect.

For `CCN(CC)CCOc1ccccc1C(=O)CCc1ccccc1`, the Potency entry in the assay on HB3, with JCK, in the assay on PAD, in the assay on PC49 and in the assay on TAB113 was “inactive” in each case. Further, the Potency in the assay with W2 was 2.13 µM (active); with HEK293, 11.9 µM (active). Also, the results for the max response in the assay with CRL-7250, in the assay with KB-3-1 and with NIH3T3 were -0.916%, -2.43% and -3.4%, respectively. The result in the assay with HaCat was inactive.

For the compound `N#CCC(=O)NN`, the Potency entry with HB3, in the assay with ICS, with JCK, in the assay with N140, with P93_24 and in the assay with P94_40 was “inactive” in each case. Moreover, the Potency result in the assay with PAD, in the assay with PC15, in the assay with PC26, in the assay on PC49, with SC27B and in the assay with TAB109 was “inactive” in each case. In addition, the Potency result with TAB113, in the assay on TAB165 and with W2 was “inactive” throughout. Further, the compound was classed as inactive in the assay with CRL-7250 and in the assay with HaCat. In addition, the max response with HEK293 was 3.14%; with KB-3-1 it was -1.35%.

As to `O=C(O)C(Cc1cc(I)c(O)c(I)c1)c1ccccc1` (centres undefined), the Potency entry in the assay with HB3, with ICS, in the assay with JCK, in the assay on N140, with P93_24 and in the assay with P94_40 was “inactive” in each case. Also, the Potency entry in the assay with PAD, with PC15, with PC26, in the assay with PC49, in the assay with SC27B and in the assay on TAB109 was “inactive” throughout. Also, the Potency result in the assay with TAB113, in the assay with TAB165 and in the assay with W2 was “inactive” each time. The max response is -5.72% in the assay on CRL-7250, 1.09% in the assay with HEK293, -3.38% in the assay on HaCat and -19.3% with NIH3T3.

Turning to `O=C(Oc1cccc2cccnc12)c1ccccc1`, the Potency entry in the assay on HB3, with JCK, in the assay on N140, with P93_24, in the assay on P94_40 and with PAD was “inactive” in each case. In addition, the Potency entry in the assay with PC15, with PC49, in the assay with SC27B, in the assay on TAB109, with TAB113 and in the assay with TAB165 was “inactive” in each case. Besides, the max response with CRL-7250 was -27.3%; in the assay with HEK293 it was -102%; in the assay with HaCat, -16.2%; in the assay with KB-3-1, 6.72%.

On to `CC(=O)O[C@H]1C[C@@H]2CC[C@@H]3[C@H](CC[C@@]4(C)[C@H]3C[C@H]([N+]3(C)CCCCC3)[C@@H]4OC(C)=O)[C@@]2(C)C[C@@H]1N1CCCCC1`, for which the Potency result with JCK, in the assay on N140, in the assay on PAD, in the assay with PC15, with PC26 and in the assay with PC49 was “inactive” each time. For the same compound, the Potency result in the assay on SC27B and with TAB113 was “inactive” each time. The Potency with W2 was 12 µM (active). Besides, the max response was -0.866% in the assay on CRL-7250; 1.01% in the assay with HEK293; 3.88% with HaCat; -0.262% with KB-3-1; 3.84% in the assay on NIH3T3.

In the case of `CC(=C(CCOC(=O)C(C)C)SSC(CCOC(=O)C(C)C)=C(C)N(C=O)Cc1cnc(C)nc1N)N(C=O)Cc1cnc(C)nc1N`, the max response with CRL-7250 is 0.406%; in the assay on HEK293, -4.89%. Besides, the outcome in the assay with HaCat and with NIH3T3 was inactive.

For `NCCNc1cccc2ccccc12`, the Potency entry in the assay on HB3, in the assay with JCK, in the assay with N140, in the assay with P94_40, in the assay on PAD and in the assay on PC15 was “inactive” each time. Besides, the Potency result in the assay with PC26, with PC49, in the assay on TAB109 and with TAB165 was “inactive” each time. Also, the max response was -3.59% in the assay on CRL-7250; -7.17% with HEK293; -24.9% with HaCat; -12.5% in the assay on KB-3-1; 0.794% in the assay on NIH3T3.

With `CN(C)C(=O)Nc1ccc(Cl)c(Cl)c1`, the Potency result in the assay with JCK, in the assay with P94_40, in the assay on TAB109, with TAB113 and with TAB165 was “inactive” throughout. For the same compound, in the assay with PC49, the Potency was 3.55 µM (active). Moreover, the max response in the assay with CRL-7250 was 2.46%; with HEK293 it was 3.61%; in the assay on HaCat it was -27.1%; with KB-3-1, -25.2%; with NIH3T3 it was -5.25%.
